This is an account of results in paper PMC7819943, “Rice protein-binding microarrays: a tool to detect cis-acting elements near promoter regions in rice”.

Whole data set: some 39,000 sequences, median “fluorescence intensity (a.u.)” near 4,300, cut for the highest 2% near 39,000. The list comes from a sample in which the highest values are over-represented; it also holds similar and randomly drawn sequences.

The target in this experiment is T1, OsSMF1 (Oryza sativa, UniProt Q6ZLB0 1-436).
T1 sequence: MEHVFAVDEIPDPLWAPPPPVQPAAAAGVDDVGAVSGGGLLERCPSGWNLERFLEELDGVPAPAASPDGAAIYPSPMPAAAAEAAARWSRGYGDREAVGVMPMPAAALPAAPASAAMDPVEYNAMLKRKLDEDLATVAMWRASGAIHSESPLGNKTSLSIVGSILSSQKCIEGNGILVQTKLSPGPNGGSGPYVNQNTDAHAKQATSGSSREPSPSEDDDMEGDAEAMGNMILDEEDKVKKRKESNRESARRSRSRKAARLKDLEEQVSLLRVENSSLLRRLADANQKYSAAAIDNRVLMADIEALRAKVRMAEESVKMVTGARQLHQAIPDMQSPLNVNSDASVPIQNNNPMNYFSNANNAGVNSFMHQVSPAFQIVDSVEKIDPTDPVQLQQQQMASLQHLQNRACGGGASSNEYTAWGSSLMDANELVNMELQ
Nature of the experiment: protein-binding microarray (RPBM); PBS, 2% BSA, 51.3 ng/ul salmon testes DNA, 50 uM zinc acetate, 200 nM TF, 25 C, 1 h; high values mean tight binding. As to conditions: protein: recombinant; tags: N-terminal polyhistidine and DsRed monomer fusion (pET32a); chain copies: 2; label: CyDye5-dUTP incorporated in the synthesized complementary strand; 3' TTTTT single-stranded linker to array surface; dsDNA, one strand shown. Summed up: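 Per-feature fluorescence intensity (arbitrary units), read on an Axon 4000B scanner, is the binding signal. Transcription factors carrying an N-terminal polyhistidine tag and DsRed fusion were expressed in E. coli BL21-CodonPlus and purified on Ni–NTA. A custom Agilent array, made double-stranded by primer extension with Cy5-dUTP and blocked with 2% BSA, was incubated with 200 nM protein in PBS, 2% BSA, salmon testes DNA and 50 µM zinc acetate at 25 °C for 1 h and then washed.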
For the sequence “TCAAGTCATGAATTCTCCTATTTCAAGTCACTTCAGAAGTCGGAGTCACCTAGTGCAG”, the binding signal was 3330 fluorescence intensity (a.u.).
“TTGGCGGTGATCGAGGTTAGACATCTCACCGTCAATCTTGCGGAGTCACCTAGTGCAG”: the binding signal was 3180 fluorescence intensity (a.u.).
Next, “GTTGGTGGTGGAGCGGGAGGAGGTGCCGGTGGAGGCGGTGCGGAGTCACCTAGTGCAG”: 53000 fluorescence intensity (a.u.); “AATTTGGATTTGAATTATATCTGATTCAAATTTGAATTTGCGGAGTCACCTAGTGCAG”: 3270 fluorescence intensity (a.u.).
As for “CGGCAACAGCGGTGACAACGTGACGACGGGTGACGAGGCGCGGAGTCACCTAGTGCAG”, the binding signal is 5320 fluorescence intensity (a.u.).
Take “TGTCATAAATTGTACCGACATGATACACATGTCCGATACTCGGAGTCACCTAGTGCAG”: the binding signal is 39400 fluorescence intensity (a.u.).
As for “CCTAAAATACATGACCAGCCCACACAGGACTTAACCCACACGGAGTCACCTAGTGCAG”, the binding signal was 3230 fluorescence intensity (a.u.).
Next, “TTGTCCATCAATGGAGATGATGATGCCATGATCAAATGATCGGAGTCACCTAGTGCAG”: 3370 fluorescence intensity (a.u.); “CGTGGTGGACGGCCTCGACGAGGCGATCTGCCCGGTGGCGCGGAGTCACCTAGTGCAG”: 3240 fluorescence intensity (a.u.).
Regarding “TTCTCAGCCAATCCCCAGCTCACACGTGCCAACTCTTCCACGGAGTCACCTAGTGCAG”, the binding signal is 7630 fluorescence intensity (a.u.).
For the sequence “GATACGCGGCGGCTGAGTCAGCGTGGGACCCACGTGGGCCCGGAGTCACCTAGTGCAG”, the binding signal was 13000 fluorescence intensity (a.u.).
Regarding “GTTAGCGTGGCATGCCACGTCATCTCACGAAGCGGGTTAGCGGAGTCACCTAGTGCAG”, the binding signal was 18100 fluorescence intensity (a.u.).
The figure for “CGCCAGCCACCTCCGGCGCCGTTCGCCAGCCACCACGCGCCGGAGTCACCTAGTGCAG” is 37900 fluorescence intensity (a.u.); for “TGATTGTTTAACCAAAATATATGCAATTGACTAAGCAAAACGGAGTCACCTAGTGCAG” it is 3220 fluorescence intensity (a.u.); for “CTGACGAATATACAGGAGGGAACCGAATGGCGCGCAATTGCGGAGTCACCTAGTGCAG” it is 21700 fluorescence intensity (a.u.).
Take “TGCCAAATGTTGAAACACTTACAGTAGCATCTAATGAAGTCGGAGTCACCTAGTGCAG”: the binding signal is 16000 fluorescence intensity (a.u.).
In the case of “AGTAGAGAGATCTTGACAAAGTCATCGGTGATGAAGTCGACGGAGTCACCTAGTGCAG”, the binding signal is 3570 fluorescence intensity (a.u.).
Turning to “ATTGATCACTCGGACGTCACCAAACGATCGATAAACTCGTCGGAGTCACCTAGTGCAG”, the binding signal was 5630 fluorescence intensity (a.u.).
Next, “CAAGCCAAGTCTGAAGAAGAAGAACTAGTCATCGCTTGCCCGGAGTCACCTAGTGCAG”: 3820 fluorescence intensity (a.u.).
“CACCACACGAAGCAGCCACGAACGCAACGCGGGTGCGTCGCGGAGTCACCTAGTGCAG”: the binding signal is 3140 fluorescence intensity (a.u.).
As to “AATACTTTATGCAGGTGTTCAAATGTTCGATGTGACAGGGCGGAGTCACCTAGTGCAG”, the binding signal was 3150 fluorescence intensity (a.u.).
Next, “ATCAACAACTGTATTTAAAATGGGACGAATAGAGTAAATGCGGAGTCACCTAGTGCAG”: 20200 fluorescence intensity (a.u.).
Consider “ACACATTCCATATCCTTGGACTAATTCACGAGACGAATCTCGGAGTCACCTAGTGCAG”, for which the binding signal is 40900 fluorescence intensity (a.u.).
With “ATGTCGTAGCTTTTAATTATATACTACTATAAATTTGATTCGGAGTCACCTAGTGCAG”, the binding signal is 43700 fluorescence intensity (a.u.).
Regarding “GATAGGAGGGGATAACTTGTTTCATATTTTGTGCCGGGTTCGGAGTCACCTAGTGCAG”, the binding signal is 3710 fluorescence intensity (a.u.).
As to “CTATCCGTCCAAATTAGGCTATCTCTAAAGATTAACTAACCGGAGTCACCTAGTGCAG”, the binding signal was 41000 fluorescence intensity (a.u.).
As to “GATTACATGTAGACTATTTATCTACGTGGACAAAATCTCTCGGAGTCACCTAGTGCAG”, the binding signal was 13100 fluorescence intensity (a.u.).
“TTAGCAACCTATCGTCATAGAGAGACCCAATGAACCCTTGCGGAGTCACCTAGTGCAG”: the binding signal is 3860 fluorescence intensity (a.u.).
Turning to “CACAAGTTCTCCTACGCTGACTCCTCTCTTGGAACTTCAGCGGAGTCACCTAGTGCAG”, the binding signal was 5030 fluorescence intensity (a.u.).
In the case of “CGGATCGAATTGCCACGTAAGCGGCACGTCAGTGCCATGTCGGAGTCACCTAGTGCAG”, the binding signal was 20000 fluorescence intensity (a.u.).
As for “GAGAGATCGTACACGAGTCATTTCAACTCGGACAATTTGCCGGAGTCACCTAGTGCAG”, the binding signal is 3180 fluorescence intensity (a.u.).
“TTTCTGTGACGGCCCGCGTAGCTTCGGAGGAAGCGACCACCGGAGTCACCTAGTGCAG”: the binding signal was 47700 fluorescence intensity (a.u.).
In the case of “TTTTAGGTAGAATGGTCCTGTTGGATCATCATATCAATGACGGAGTCACCTAGTGCAG”, the binding signal is 43400 fluorescence intensity (a.u.).
In the case of “GCGGCTTCTCGCCGGCGGCGACCACCACCCGTCACCCACCCGGAGTCACCTAGTGCAG”, the binding signal was 3380 fluorescence intensity (a.u.).
With “TAATTGTGATCAAAATTGTAACAAATGCACGGTCATTAAGCGGAGTCACCTAGTGCAG”, the binding signal was 3320 fluorescence intensity (a.u.).
Consider “ACCGCCGGTCCACTCACCCCTAACCCTAGCCGCTGCCGCCCGGAGTCACCTAGTGCAG”, for which the binding signal was 4020 fluorescence intensity (a.u.).
As to “ATGAATGACCCTGCGACAACAAACCACATCATATCATGCGCGGAGTCACCTAGTGCAG”, the binding signal is 3740 fluorescence intensity (a.u.).
On to “GACCCCGGTTTTGTCCCACGTGGCGGCTGACTCAGCGTGGCGGAGTCACCTAGTGCAG”, for which the binding signal was 22500 fluorescence intensity (a.u.).
In the case of “ACCACACCTTGTCAAAACTTCAGTAACAGCAGAAGTTACACGGAGTCACCTAGTGCAG”, the binding signal was 3140 fluorescence intensity (a.u.).
In the case of “ATGATGAGTAGGAGTTTGTGCAGGTGGACGGCGGTGGTGGCGGAGTCACCTAGTGCAG”, the binding signal is 3180 fluorescence intensity (a.u.).
In the case of “CATTATACATGTGTCATGTGTATTCGACTTCTGTGCTGCCCGGAGTCACCTAGTGCAG”, the binding signal is 4750 fluorescence intensity (a.u.).
Next, “TGCTGATGTTGCTGCTAAAATTGCACCATTGTTGTGTAACCGGAGTCACCTAGTGCAG”: 40700 fluorescence intensity (a.u.); “TTAGGCCAAGTATGGGGTTGGGGCTATGGAGGAGAAGGGCCGGAGTCACCTAGTGCAG”: 3320 fluorescence intensity (a.u.).
